Measurements reported in PubChem BioAssay (Tox21).
Several values for one entry are separate records, joined by “and”; a condition that tells them apart may be missing. Equal entries are not always repeated. A number with no mark means an inactive call. Records with an inconclusive call do not appear. A call without a number means that no potency is given here. Activity calls are given as the source filed them. The call rests on the fitted dose curve; in most records, active means well fitted curve in the direction sought with a large enough effect in the repeat runs; inconclusive means weak or mixed curves; inactive means no such curve, though single readings can be large; an effect the other way counts as inactive or inconclusive.

Legend:
[1] = A CellTox Green Cytotoxicity Assay to monitor cytotoxicity in HEK293 cells - 40 hour (AID 1224871); further: nearly all actives have a fitted effect of over 45% in size; further: potency means the concentration at half of the fitted maximal effect
How it was run: (§1)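 Fluorescence from a DNA-binding dye excluded by viable cells was measured repeatedly in the same HEK293 wells (600 cells/well) during continuous compound exposure at 37 C. Each assay gives one read point: 0, 8, 16, 24, 32 or 40 h.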

[2] = qHTS RealTime-Glo MT Cell Viability Assay in HEK293 cells - 16 hour (AID 1224872); further: nearly all actives have a fitted effect of over 50% in size; further: potency means the concentration at half of the fitted maximal effect
How it was run: (§2)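 HEK293 cells were seeded at 600 cells/well together with NanoLuc luciferase and cell-permeant prosubstrate, preincubated 5 h at 37 C/5% CO2, then given compound in DMSO by pintool. Luminescence from viable-cell prosubstrate reduction was read repeatedly over 40 h.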

[3] = qHTS RealTime-Glo MT Cell Viability Assay in HepG2 cells - 8 hour (AID 1224873); further: nearly all actives have a fitted effect of over 55% in size; further: potency means the concentration at half of the fitted maximal effect
How it was run: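 HepG2 cells mixed with RealTime-Glo MT reagents (NanoLuc plus cell-permeant prosubstrate) were seeded at 600 cells/well, incubated 5 h at 37 C/5% CO2, then pinned with compounds in DMSO; nonlytic luminescence tracked viability during 40 h treatment.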

[4] = A CellTox Green Cytotoxicity Assay to monitor cytotoxicity in HEK293 cells - 24 hour (AID 1224875); further: nearly all actives have a fitted effect of over 45% in size; further: potency means the concentration at half of the fitted maximal effect
How it was run: as §1

[5] = A CellTox Green Cytotoxicity Assay to monitor cytotoxicity in HepG2 cells - 16 hour (AID 1224876); further: nearly all actives have a fitted effect of over 45% in size; further: potency means the concentration at half of the fitted maximal effect
How it was run: (§3)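 Real-time cytotoxicity: fluorescence of a cell-impermeant cyanine dye binding DNA of dead HepG2 cells, measured repeatedly (0–40 h) during compound exposure at 37 C. Cells seeded 600/well with reagent, dosed after 5 h.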

[6] = A CellTox Green Cytotoxicity Assay to monitor cytotoxicity in HepG2 cells - 24 hour (AID 1224878); further: nearly all actives have a fitted effect of over 45% in size; further: potency means the concentration at half of the fitted maximal effect
How it was run: as §3

[7] = A CellTox Green Cytotoxicity Assay to monitor cytotoxicity in HepG2 cells - 40 hour (AID 1224879); further: nearly all actives have a fitted effect of over 40% in size; further: potency means the concentration at half of the fitted maximal effect
How it was run: as §3

[8] = qHTS RealTime-Glo MT Cell Viability Assay in HEK293 cells - 0 hour (AID 1224880)
How it was run: (§4)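 Luminescence, which tracks viable cell number through reduction of the prosubstrate to a NanoLuc substrate, was read over continuous 37 C culture. Cells (600/well) were premixed with reagent and rested 5 h before 23 nL of compound in DMSO was pinned.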

[9] = A CellTox Green Cytotoxicity Assay to monitor cytotoxicity in HEK293 cells - 32 hour (AID 1224881); further: nearly all actives have a fitted effect of over 40% in size; further: potency means the concentration at half of the fitted maximal effect
How it was run: as §1

[10] = A CellTox Green Cytotoxicity Assay to monitor cytotoxicity in HepG2 cells - 0 hour (AID 1224882); further: nearly all actives have a fitted effect of over 35% in size
How it was run: as §3

[11] = A CellTox Green Cytotoxicity Assay to monitor cytotoxicity in HepG2 cells - 32 hour (AID 1224883); further: nearly all actives have a fitted effect of over 50% in size; further: potency means the concentration at half of the fitted maximal effect
How it was run: as §3

[12] = A CellTox Green Cytotoxicity Assay to monitor cytotoxicity in HEK293 cells - 8 hour (AID 1224884); further: nearly all actives have a fitted effect of over 35% in size; further: potency means the concentration at half of the fitted maximal effect
How it was run: as §1

[13] = A CellTox Green Cytotoxicity Assay to monitor cytotoxicity in HEK293 cells - 16 hour (AID 1224888); further: nearly all actives have a fitted effect of over 35% in size; further: potency means the concentration at half of the fitted maximal effect
How it was run: as §1

[14] = qHTS RealTime-Glo MT Cell Viability Assay in HepG2 cells - 0 hour (AID 1224889); further: nearly all actives have a fitted effect of over 50% in size
How it was run: (§5)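 HepG2 cells were seeded at 600 cells/well together with NanoLuc luciferase and a cell-permeant prosubstrate, preincubated 5 h at 37 C/5% CO2, then pin-dosed with compounds in DMSO. Nonlytic luminescence from viable cells was read at each time point.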

[15] = A CellTox Green Cytotoxicity Assay to monitor cytotoxicity in HepG2 cells - 8 hour (AID 1224890); further: nearly all actives have a fitted effect of over 45% in size; further: potency means the concentration at half of the fitted maximal effect
How it was run: as §3

[16] = qHTS RealTime-Glo MT Cell Viability Assay in HEK293 cells - 40 hour (AID 1224874); settings: RealTime-Glo luminescence; max response: active compounds read low; further: nearly all actives have a fitted effect of over 50% in size
How it was run: as §4

[17] = qHTS RealTime-Glo MT Cell Viability Assay in HepG2 cells - 32 hour (AID 1224877); further: nearly all actives have a fitted effect of over 55% in size; further: potency means the concentration at half of the fitted maximal effect
How it was run: as §5

[18] = qHTS RealTime-Glo MT Cell Viability Assay in HepG2 cells - 16 hour (AID 1224885); further: nearly all actives have a fitted effect of over 50% in size; further: potency means the concentration at half of the fitted maximal effect
How it was run: as §5

[19] = qHTS RealTime-Glo MT Cell Viability Assay in HEK293 cells - 8 hour (AID 1224887); further: nearly all actives have a fitted effect of over 50% in size; further: potency means the concentration at half of the fitted maximal effect
How it was run: as §4

[20] = qHTS RealTime-Glo MT Cell Viability Assay in HEK293 cells - 24 hour (AID 1224886); further: nearly all actives have a fitted effect of over 50% in size; further: potency means the concentration at half of the fitted maximal effect
How it was run: as §2

Structure (SMILES) | Potency [1] | Potency [2] | Potency [3] | Potency [4] | Potency [5] | Potency [6] | Potency [7] | Potency [8] | Potency [9] | Potency [10] | Potency [11] | Potency [12] | Potency [13] | Potency [14] | Potency [15] | max response [16] [%] | Potency [17] | Potency [18] | Potency [19] | Potency [20]
[C-]1=CC=CC1.[Cl][Zr+2][Cl].c1cc[cH-]c1 | inactive | inactive | inactive | inactive | inactive | inactive | inactive | inactive | inactive | inactive | inactive | inactive | inactive | inactive | inactive |  |  |  |  | 
CC(Cc1ccc(O)cc1)NCC(O)c1cc(O)cc(O)c1 (stereo not given) | inactive | inactive |  | inactive | inactive | inactive | inactive | inactive | inactive | inactive | inactive | inactive | inactive | inactive | inactive | 1.61 | inactive | inactive | inactive | 
CCC1(CC)C(=O)N=C(O)NC1=O | inactive | inactive | inactive | inactive | inactive | inactive |  | inactive | inactive | inactive | inactive | inactive | inactive | inactive |  |  | inactive | inactive | inactive | inactive
O=C1C2(Cl)C3(Cl)C4(Cl)C(Cl)(Cl)C5(Cl)C3(Cl)C1(Cl)C5(Cl)C24Cl (stereo not given) | 42.9 µM (active) and 52.6 µM (active) | 21.5 µM (active) and 41.8 µM (active) | 42.9 µM (active) and 46.9 µM (active) | 38.3 µM (active) and 52.6 µM (active) | 24.1 µM (active) and 41.8 µM (active) | 48.2 µM (active) and 41.8 µM (active) |  | inactive | 38.3 µM (active) and 52.6 µM (active) | inactive | 24.1 µM (active) and 41.8 µM (active) | 34.1 µM (active) and 52.6 µM (active) | 42.9 µM (active) and 52.6 µM (active) | inactive | 21.5 µM (active) and 41.8 µM (active) |  | 48.2 µM (active) and 46.9 µM (active) | 48.2 µM (active) and 46.9 µM (active) | 34.1 µM (active) and 46.9 µM (active) | 17.1 µM (active) and 41.8 µM (active)
CCCCC(CC)COC(=O)OOC(C)(C)C (stereo not given) | inactive | inactive |  | inactive | inactive | inactive | inactive | inactive | inactive | inactive | inactive | inactive | inactive | inactive | inactive | 0.0606 | inactive | inactive |  | 
CNC(C)(C)Cc1ccccc1 | inactive | inactive | inactive | inactive | inactive | inactive | inactive | inactive | inactive | inactive | inactive | inactive | inactive | inactive |  |  |  | inactive | inactive | inactive
CCC(C)c1cccc(C(C)CC)c1O (stereo not given) | 27.5 µM (active) | inactive | inactive | 38.9 µM (active) | 17.4 µM (active) | 19.5 µM (active) | 19.5 µM (active) | inactive | 30.9 µM (active) | inactive | 19.5 µM (active) | inactive |  | inactive | 19.5 µM (active) |  |  | inactive | inactive | 
CC(Cc1ccc(OCC(=O)O)cc1)NCC(O)c1csc(C(F)(F)F)n1 (stereo not given) | inactive | inactive | inactive | inactive | inactive | inactive | inactive | inactive | inactive | inactive | inactive | inactive | inactive | inactive | inactive |  |  | inactive | inactive | inactive
CN1C(=O)[C@@H](NC(=O)c2cc3ccccc3[nH]2)N=C(c2ccccc2)c2ccccc21 | inactive | inactive |  | inactive | inactive | inactive | inactive | inactive | inactive | inactive | inactive | inactive | inactive | inactive | inactive | 20 | inactive |  | inactive | inactive
CSC1=N[C@@](C)(c2ccccc2)C(=O)N1Nc1ccccc1 | inactive | inactive | inactive | inactive | inactive | inactive |  |  | inactive | inactive | inactive | inactive | inactive | inactive | inactive |  | inactive | inactive | inactive | inactive
CC(C)=CC1C(C(=O)OC(C#N)c2cccc(Oc3ccccc3)c2)C1(C)C (stereo not given) | inactive | inactive |  | inactive | inactive | inactive | inactive | inactive | inactive | inactive | inactive | inactive | inactive | inactive | inactive | -3.44 | inactive | inactive | inactive | 
O=c1[nH]c2cc(Cl)ccc2n1C1CCNCC1 | inactive | inactive |  | inactive | inactive | inactive | inactive | inactive | inactive | inactive | inactive |  | inactive | inactive |  | 4.84 | inactive | inactive | inactive | inactive
C1=CCC=C1 | inactive | inactive | inactive | inactive | inactive | inactive |  | inactive | inactive | inactive | inactive |  | inactive | inactive | inactive |  |  |  | inactive | 
